VDR inh: vitamin D3 receptor (human) inhibition; VDR-SRC2-3 peptide fluorescence polarization, 2 h; Potency, µM, without a hit: max response, negative = inhibition, usual class: inhibitors; 400,000 tested, 0.93% active; further: potency means the concentration at half of the fitted maximal effect; on the % scale 0 is the no-effect control and ±100 the full control effect
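Signal is fluorescence polarization, reporting how far test compounds block the interaction of VDR with the SRC2-3 coregulator peptide after a 2 h room-temperature incubation.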
GALK inhibitor: inhibitors of human galactokinase | 270,000 tested, 0.007% active | Potency, µM (highest dose often 57.5 µM), for the others: top-dose activity change, negative = inhibition, usual class: inhibitors | P51570 | Purified GALK, Kinase-Glo residual ATP luminescence; further: potency means the concentration at half of the fitted maximal effect; on the % scale 0 is the no-effect control and ±100 the full control effect
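The enzyme phosphorylates galactose (100 uM) using ATP (35 uM); inhibition is detected as higher residual ATP, quantified by bioluminescence after 1 h reaction at room temperature, pH 8.0.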
USP1-UAF1 inh: USP1/UAF1 (human) deubiquitinase inhibition; AID 743255; 390,000 tested, 0.23% active; O94782; Potency, µM (top dose mostly 57.1 µM), for inactives: top-dose activity change, negative = inhibition, most hits filed as inhibitors; recombinant USP1/UAF1, Ub-Rhodamine cleavage fluorescence; further: potency means the concentration at half of the fitted maximal effect; on the % scale 0 is the no-effect control and ±100 the full control effect; nearly all actives have a fitted effect of over 60% in size
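In this screen, compounds sit with the deubiquitinase complex (1nM) for 15 min at room temperature before Ub-Rho is added at 150nM final. Fluorescence rise is then followed for 6 reads every 60 seconds.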
PLK1 PBD inh: inhibitors of human PLK1 polo-box domain binding. AID 720504. 360,000 tested, 2.8% active. Plk1 PBD binding of FITC phosphopeptide, fluorescence polarization. Potency, µM, without a hit: max response, negative = inhibition, hits mostly inhibitors. P53350; further: potency means the concentration at half of the fitted maximal effect; series mostly up to about 57 µM; on the % scale 0 is the no-effect control and ±100 the full control effect; nearly all actives have a fitted effect of over 65% in size
Coupling enz: counter-screen for Giardia aldolase inhibitors: coupling enzyme system; coupling enzyme system counterscreen, AmpLite Red fluorescence; activity change, negative = inhibition, % at 58.2 µM, hits read low; 290,000 tested, 0.67% active; AID 2472; in the data active means activity change below about -30%; further: on the % scale 0 is the no-effect control and ±100 the full control effect
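Activity here indicates interference with the coupling reaction, not aldolase inhibition. Compounds at 57.5 uM final met coupling enzymes for 10 min at RT; substrate and AmpLite Red detection followed, with a 525/598 nm fluorescence read after 20 min.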
USP2a block: USP2a (human) protease inhibition; O75604; USP2 core, Ub-CHOP2 coupled fluorogenic reporter, 485/531; Potency, µM (top dose mostly 38.3 µM), inactives show at the highest dose activity change, negative = inhibition, usual class: inhibitors; 330,000 tested, 0.01% active;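 further: potency means the concentration at half of the fitted maximal effect; plate controls were DMSO wells for no effect and full inhibition by NEM control for full effect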
Target sequence (O75604 whole entry, looked up): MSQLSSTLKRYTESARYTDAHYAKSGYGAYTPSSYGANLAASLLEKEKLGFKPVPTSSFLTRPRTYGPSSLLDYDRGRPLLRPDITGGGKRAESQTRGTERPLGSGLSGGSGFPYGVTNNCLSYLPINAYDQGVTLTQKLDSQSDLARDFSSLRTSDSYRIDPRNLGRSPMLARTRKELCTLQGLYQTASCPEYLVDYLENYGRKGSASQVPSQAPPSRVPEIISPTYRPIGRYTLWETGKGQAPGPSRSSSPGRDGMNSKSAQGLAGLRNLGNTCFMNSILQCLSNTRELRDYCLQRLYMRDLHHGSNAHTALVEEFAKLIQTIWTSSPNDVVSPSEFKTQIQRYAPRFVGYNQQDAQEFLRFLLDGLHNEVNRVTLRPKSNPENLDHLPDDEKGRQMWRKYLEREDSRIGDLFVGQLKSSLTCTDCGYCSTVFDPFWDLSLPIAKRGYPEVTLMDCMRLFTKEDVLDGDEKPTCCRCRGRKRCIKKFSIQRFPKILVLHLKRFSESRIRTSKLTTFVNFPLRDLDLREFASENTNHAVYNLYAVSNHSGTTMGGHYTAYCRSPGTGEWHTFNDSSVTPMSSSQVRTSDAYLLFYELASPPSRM
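Deubiquitinase activity read as fluorescence (485/531 nm) after Ub-CHOP2 cleavage activates the enterokinase reporter on its substrate; USP2 core 10nM, Ub-CHOP2 and substrate 25nM each, 30min compound preincubation then 60min RT; data normalized to NEM, curves fitted.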
USP1 UbRho: blocks human USP1/UAF1 cleavage of Ub-Rhodamine. shares compounds with VDR inh. Ub-Rhodamine cleavage, fluorescence kinetic read. Potency, µM (highest dose often 56.8 µM), for inactives: top-dose activity change, negative = inhibition, usual class: inhibitors. 50 tested, 50% active. AID 540327
VDR inh confirm: confirmation of human vitamin D receptor inhibitors; 840 tested, 89% active; VDR-coactivator inhibition assay, qHTS confirmation; shares compounds with VDR inh; Potency, µM, actives largely listed as inhibitors; further: potency means the concentration at half of the fitted maximal effect
VDR FP fluor: VDR (human) coactivator binding inhibition, fluorescein polarization; shares compounds with VDR inh; VDR-coactivator binding, fluorescein fluorescence polarization; Potency, µM (titrated, usually from 57.1 µM), for the others: at the top dose activity change, negative = inhibition, usual class: inhibitors; 840 tested, 48% active; further: potency means the concentration at half of the fitted maximal effect
VDR bla: confirmation of human vitamin D receptor inhibitors in reporter cells | shares compounds with VDR inh | Potency, µM (doses to about 46.1 µM), for the others: at the highest dose activity change, negative = inhibition, actives largely listed as inhibitors | VDR beta-lactamase reporter cells, FRET ratio; cells co-treated with VDR agonist LG190178 | 840 tested, 23% active; further: potency means the concentration at half of the fitted maximal effect; on the % scale 0 is the no-effect control and ±100 the full control effect
VDR cytotox: cell toxicity, VDR inhibitor hit counter-screen; shares compounds with VDR inh; cytotoxicity counter-screen, cell viability, qHTS; Potency, µM (series often up to 48.3 µM), inactives show top-dose activity change, negative = cytotoxicity, actives largely listed as cytotoxic; 840 tested, 18% active; AID 602204;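 further: potency means the concentration at half of the fitted maximal effect; plate controls were DMSO for no effect and high-concentration cycloheximide for full effect; nearly all actives have a fitted effect of over 75% in size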
Numbers without * were called inactive; ? = inconclusive; . = not tested or not shown. In the library only some 3.2% were active in any assay of this set; here they are far more common. Unless noted, the call rests on the fitted dose curve; in most records, active means well fitted curve in the direction sought with a large enough effect; inconclusive means small, poorly fitted or top-dose-only effect, or another doubt; inactive means no such curve, though single readings can be large; an effect the other way counts as inactive or inconclusive.

SMILES	VDR inh	GALK inhibitor	USP1-UAF1 inh	PLK1 PBD inh	Coupling enz	USP2a block	VDR inh confirm	VDR FP fluor	VDR bla	VDR cytotox	others
CC(C)c1nnc(NC(=O)c2nc(S(=O)(=O)Cc3ccccc3F)ncc2Cl)s1	20µM*	-4%	-22%	-12%	.	2%	8.4*	3.2µM*	18µM*	21µM*
Cc1ccc(NN2C(=O)C=C(c3ccccc3)C2=O)cc1	25µM*	-2%	-21%	8.4µM*	3	0%	8.4*	?	?	-2%
O=[N+]([O-])c1ccc(N2CCOCC2)cc1O	-1%	.	-13%	3%	1	6%	.	.	.	.
O=C(CSc1nc(-c2ccc(F)cc2)cc(C(F)(F)F)n1)NCc1cccs1	-14%	.	-2%	-9%	-1	1%	.	.	.	.
CCOC(=O)COc1ccc(Br)cc1/C=C/c1[nH]c(=O)[nH]c(=O)c1[N+](=O)[O-]	14µM*	-11%	-17%	-28%	3	5%	3.8*	?	-30%	?
Cc1ccc(C(c2cc(Cl)c3cccnc3c2O)N2CCN(C)CC2)cc1 (stereo unspecified)	45µM*	15%	-19%	1.5µM*	-5	0%	19*	?	-28%	?
CCCNC(=O)c1c(O)c2c([nH]c1=O)CCCC2	-7%	1%	?	?	-6	-1%	.	.	.	.
COc1ccc(NC(=O)CC(C)c2ccccc2)cc1S(=O)(=O)N1CCOCC1 (stereo unspecified)	-1%	.	-19%	-2%	.	3%	.	.	.	.
COc1c2ccoc2c(OC[C@@H](O)C(C)(C)O)c2oc(=O)ccc12	-14%	.	?	2%	0	0%	.	.	.	.
O=C(N/N=C/c1cccc([N+](=O)[O-])c1O)c1cccs1	-1%	0%	-19%	-1%	2	-1%	.	.	.	.
CCOc1ccc(OCC)c(NC(=O)CN2CCN(c3cccc(C)c3C)CC2)c1	-3%	0%	-9%	4%	-4	4%	.	.	.	.
C=CCn1c(C)cc(C)c(C#N)c1=O	3%	0%	-12%	2%	2	3%	.	.	.	.
COc1ccc(N2CCN(C3CCCN(C(=O)CN4CCCCC4=O)C3)CC2)cc1 (stereo unspecified)	-15%	8%	-7%	-9%	1	0%	.	.	.	.
O=C(O)CN1C(=O)/C(=C\c2cc(Br)ccc2OCc2ccc(Cl)cc2Cl)SC1=S	45µM*	-15%	?	12µM*	16	-6%	17*	18µM*	12%	?
O=C(Nc1cccc(C(F)(F)F)c1)C1CCN(S(=O)(=O)c2cccc3nsnc23)CC1	-19%	.	-26%	.	.	.	.	.	.	.
CCOC(=O)C1=C(CSc2nc(-c3ccncc3)ccc2C#N)OC(N)=C(C#N)C1c1cccnc1 (stereo unspecified)	-6%	6%	-16%	-8%	2	3%	.	.	.	.
Nc1cc[n+](CC(=O)c2ccc3c(c2)OCCO3)cc1	7%	1%	-25%	-18%	-1	0%	.	.	.	.
COc1cc(/C=C2/C(=O)ON=C2C)cc(Cl)c1O	89µM*	-11%	-23%	15%	-6	-2%	27*	222%	21%	4%
COc1cc(C(O)c2nc(-c3cccc(F)c3)cs2)ccc1F (stereo unspecified)	.	.	.	-4%	.	.	.	.	.	.
CC(=O)NC1=CC(=O)c2nonc2C1=O	56µM*	.	.	.	.	.	2.5*	2.5µM*	2.9µM*	3.8µM*
CC(C)c1ccc(/C=C/c2[nH]c(=O)[nH]c(=O)c2[N+](=O)[O-])cc1	22µM*	.	-20%	-6%	15	1%	3.8*	?	?	29%
COc1ccc(/C=N\NC(=O)c2ccc(=O)[nH]n2)cc1O	-16%	0%	-6%	-11%	-1	0%	.	.	.	.
Cc1ccc(S(=O)(=O)N2CCN(c3ccc([N+](=O)[O-])c(Sc4nncn4C)c3)CC2)cc1	-4%	-1%	-12%	-9%	1	5%	.	.	.	.
c1cn2cc(-c3ccc4c(c3)OCO4)nc2s1	20µM*	1%	-11%	24µM*	-1	0%	?	?	22%	-29%
NC(N)=NC(N)=Nc1ccc(O)cc1	-26%	4%	-6%	-2%	0	3%	.	.	.	.
SMILES	VDR inh	GALK inhibitor	USP1-UAF1 inh	PLK1 PBD inh	Coupling enz	USP2a block	VDR inh confirm	VDR FP fluor	VDR bla	VDR cytotox	others
CCOC(=O)c1sc(N)c(C(=O)Nc2ccccc2OC)c1C	71µM*	1%	?	4.7µM*	0	4%	11*	?	-15%	?
COc1ccc(-c2cc(C(F)(F)F)n3ncc(C(=O)O)c3n2)cc1OC	2%	-1%	1%	3%	10	0%	.	.	.	.
OCCN1CCN(CCC=C2c3ccccc3Sc3ccc(Cl)cc32)CC1	-3%	.	.	.	-3	.	.	.	.	.
CCOC(=O)/C(=C\c1ccc(OC(F)F)cc1)C1=Nn2c(nnc2-c2ccc(Cl)cc2)SC1	16µM*	-4%	-21%	?	-8	-16%	6*	?	16µM*	13µM*
COc1cc(/C=C/C(=O)c2ccc(F)cc2)cc(OC)c1OC	32µM*	3%	-17%	-7%	-21	2%	21*	?	?	?
CCSc1nnc(NC(=O)c2nc(S(=O)(=O)Cc3ccc(F)cc3)ncc2Cl)s1	?	1%	-18%	?	.	3%	2.8*	3.5µM*	16µM*	19µM*
O=C(c1cccs1)c1no[n+]([O-])c1C(=O)c1cccs1	45µM*	-5%	-16%	?	-67*	2%	6.3*	3.5µM*	2.6µM*	3µM*
CN(C(=O)COC(=O)C1CCN(S(=O)(=O)c2ccc(Cl)cc2)CC1)C1CCS(=O)(=O)C1 (stereo unspecified)	8%	.	-9%	1%	.	-1%	.	.	.	.
CC(C)(C)OC(=O)NC(Cc1ccccc1)C(=O)NC1COC2CC(n3ccc(=O)[nH]c3=O)OC12 (stereo unspecified)	-13%	.	.	.	-1	.	.	.	.	.
O=C(c1ccccc1)C(CCC(CN1CCOCC1)C(=O)c1ccccc1)CN1CCOCC1 (stereo unspecified)	?	-2%	-20%	-7%	-1	5%	?	?	21µM*	29%

High-throughput results (PubChem)
